Molecules are shown by their SMILES. Values joined by “and” are separate entries in the source; they are usually repeats but may differ in a detail not shown here. Equal values may be shown once. Compounds without any hit were thinned out: in the full panel of roughly 79,000, 15% have a hit. Some compounds were tested as several samples or in several runs, with calls that do not always agree. Active and inactive are the calls of the source. No stated cut-off is given here; in the data, active means growth inhibition above about 70%; inactive means the rest.

A short description of test [1]: NCI Yeast Anticancer Drug Screen. Data for the rad50 strain (AID 155).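 Further: 0% = growth of vehicle-only cultures of the same strain.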 To be noted: S. cerevisiae rad50 strain growth inhibition, stronger effect = higher value; at 50.0 µM unless noted. Put shortly: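 Cells are treated with compound, grown, and their growth is then scored against vehicle-only cultures of the same repair-deficient yeast strain.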
Test [2] in a line: NCI Yeast Anticancer Drug Screen. Data for the mec2-1 strain (AID 157). To be noted: S. cerevisiae mec2-1 strain, stronger effect = higher value; at 50.0 µM unless noted. In a few lines: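 Cells of the genetically defined mec2-1 yeast strain are incubated with test compound. Inhibition of growth is calculated against vehicle-treated controls.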
Test [3] is described as follows: NCI Yeast Anticancer Drug Screen. Data for the sgs1 mgt1 strain (AID 161).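 Further: 0% = growth of cultures given vehicle only.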 To be noted: S. cerevisiae sgs1 mgt1 strain, stronger effect = higher value; at 50.0 µM unless noted. Put shortly:
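Mutant yeast exposed to compound; growth scored against vehicle-only wells.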

The nature of test [4]: NCI Yeast Anticancer Drug Screen. Data for the cln2 rad14 strain (AID 165).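 Further: 0% = growth equal to vehicle treated cultures.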 Particulars: S. cerevisiae cln2 rad14 strain, stronger effect = higher value; at 50.0 µM unless noted. Put shortly: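 The screen exposed genetically defined yeast (cln2 rad14) to test compounds and scored growth inhibition relative to vehicle-treated controls.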
The nature of test [5]: NCI Yeast Anticancer Drug Screen. Data for the bub3 strain (AID 167). To be noted: S. cerevisiae bub3 mutant strain, stronger effect = higher value; at 50.0 µM unless noted. In a few lines:
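Part of a panel of yeast mutants defective in DNA damage repair or cell cycle regulation. Each strain is grown with compound, and inhibition is calculated relative to solvent-treated cultures.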

Test [6] can be described thus: NCI Yeast Anticancer Drug Screen. Data for the mlh1 rad18 strain (AID 175). Particulars: S. cerevisiae mlh1 rad18 strain growth inhibition, stronger effect = higher value; at 50.0 µM unless noted. Put shortly:
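Compound-treated yeast growth, normalised to vehicle controls. Strain bears defined DNA repair mutations.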

On to `C=CCSC[C@H](NC(=O)COc1ccccc1)C(=O)NC(C(=O)OCc1ccc([N+](=O)[O-])cc1)=C(C)C`, for which the growth inhibition is 45.8% (inactive) in test [1]; 26.6% (inactive) in test [2]; 24.6% (inactive) in test [3]; 31.1% (inactive) in test [4]; 39.4% (inactive) in test [5]; 14.4% (inactive) in test [6].

For the compound `Cc1ccc2ccc3ccccc3c2c1`, the growth inhibition in test [1] is 46% (inactive); in test [2], 1.45% (inactive); in test [3], 9.2% (inactive); in test [4], 20.4% (inactive); in test [5], 17.9% (inactive); in test [6], 26.2% (inactive).

Consider `CCCCCCCCN1C(=O)CCC1=O`, for which the growth inhibition in test [1] is -1.45% (inactive); in test [2], -19.4% (inactive); in test [3], -6.3% (inactive); in test [4], 0.5% (inactive); in test [5], -14.9% (inactive); in test [6], -0.5% (inactive).

As for `COc1ccc(NC(=O)Nc2ccc(F)cc2)c(OC)c1`, the growth inhibition in test [1] was 16.1% (inactive); in test [2], 4.9% (inactive); in test [3], 10.9% (inactive); in test [4] it was 13.9% (inactive); in test [5], 24.2% (inactive); in test [6], 7.45% (inactive).

As to `CN(C)CCC(=O)C(=Cc1ccc(Cl)c(Cl)c1)C(=O)CCN(C)C`, the growth inhibition in test [1] was 93.2% (active); in test [2], 97.7% (active); in test [3] it was 95% (active); in test [4], 79.8% (active); in test [5], 97.8% (active); in test [6], 98% (active).

On to `CCCCC(NC(=O)C(C)NC(=O)OCc1ccccc1)C(=O)O` (stereo not given), for which the growth inhibition is 2% (inactive) in test [1]; 6.3% (inactive) in test [2]; 3.4% (inactive) in test [3]; 4.75% (inactive) in test [4]; 12.8% (inactive) in test [5]; -9.6% (inactive) in test [6].

In the case of `NC(CSCCB(O)O)C(=O)O` (stereo not given), the growth inhibition in test [1] is -11.7% (inactive); in test [2], -15.2% (inactive); in test [3], -6.5% (inactive); in test [4], -14.6% (inactive); in test [5], -5% (inactive); in test [6] it was -20.4% (inactive).

As to `COc1ccccc1/C=C1\C(=O)N(C(=O)c2ccc(NC(C)=O)cc2)N=C1C`, the growth inhibition in test [1] was 1.6% (inactive); in test [2], -27.1% (inactive); in test [3], -34.8% (inactive); in test [4], -3.2% (inactive); in test [5], -23.9% (inactive); in test [6] it was -26.1% (inactive).

`CCc1n[nH]c(=O)n1NC(=O)c1ccccc1C(=O)O`: the growth inhibition in test [1] was 15.8% (inactive); in test [2] it was 11.8% (inactive); in test [3], 15.2% (inactive); in test [4] it was 20.6% (inactive); in test [5], 25.9% (inactive); in test [6], 16.2% (inactive).

In the case of `CCCn1c(C)nc2c([N+](=O)[O-])cc(C)cc21`, the growth inhibition in test [1] was -4.2% (inactive); in test [2], -14.8% (inactive); in test [3], -12.9% (inactive); in test [4], -34.2% (inactive); in test [5] it was 13.4% (inactive); in test [6], -4.8% (inactive).

Turning to `O=C(NC(Cc1ccc(I)cc1)C(=O)O)c1ccc(Br)cc1` (stereo not given), the growth inhibition in test [1] was -4.3% (inactive); in test [2] it was -5.65% (inactive); in test [3], 2.8% (inactive); in test [4] it was 12.1% (inactive); in test [5], -9.4% (inactive); in test [6] it was -0.9% (inactive).

Consider `COC(=O)c1cc(C)n(C)c(=O)c1CN`, for which the growth inhibition was -6.4% (inactive) in test [1]; 4.85% (inactive) in test [2]; -8.6% (inactive) in test [3]; -22.4% (inactive) in test [4]; -8.8% (inactive) in test [5]; 0.8% (inactive) in test [6].

For `CC(=O)OC(CCC1CO1)OC(C)=O` (stereo not given), the growth inhibition was 0.65% (inactive) in test [1]; 11.6% (inactive) in test [2]; -0.2% (inactive) in test [3]; -7.65% (inactive) in test [4]; 15.2% (inactive) in test [5]; -0.1% (inactive) in test [6].

Regarding `CCOC(=O)c1c(C)nc(C)c(C(=O)OCC)c1-c1ccc(N(C)C)cc1`, the growth inhibition was 3.7% (inactive) and -7.5% (inactive) in test [1]; 1.75% (inactive) and 1.25% (inactive) in test [2]; 84% (active) and -1.3% (inactive) in test [3]; -4.4% (inactive) and -6.05% (inactive) in test [4]; 1.8% (inactive) and -14.7% (inactive) in test [5]; 4.05% (inactive) and 5.25% (inactive) in test [6].

In the case of `O=CC(NC(=O)N(CCCl)N=O)C(O)C(O)C(O)CO` (stereo not given), the growth inhibition was -8% (inactive) in test [1]; -2.3% (inactive) in test [2]; 2.15% (inactive) in test [3]; -1.7% (inactive) in test [4]; -4.95% (inactive) in test [5]; 5.75% (inactive) in test [6].

Turning to `CC1(C)CC2(Nc3ccccc3N2)C2=C(O1)C(=O)OC2`, the growth inhibition was 9.45% (inactive) in test [1]; -8.25% (inactive) in test [2]; -18.7% (inactive) in test [3]; -1.3% (inactive) in test [4]; -6.15% (inactive) in test [5]; -10.6% (inactive) in test [6].

Consider `Cc1nnc(-n2cccc2)s1`, for which the growth inhibition in test [1] is 0.8% (inactive); in test [2], -18.9% (inactive); in test [3] it was -5.3% (inactive); in test [4], -3.55% (inactive); in test [5], -4.1% (inactive); in test [6] it was 3.25% (inactive).

Take `Cc1ccc(S(=O)(=O)Oc2ccc(Cl)c(C)c2)cc1`: the growth inhibition in test [1] was 39.5% (inactive) and -16.1% (inactive); in test [2], 6% (inactive) and -11.8% (inactive); in test [3] it was 35.4% (inactive) and -25.1% (inactive); in test [4] it was 14.1% (inactive) and -74.5% (inactive); in test [5], 38.9% (inactive) and 14.8% (inactive); in test [6] it was 17.8% (inactive) and 5.1% (inactive).

On to `CN1c2ccccc2N(C)C23N(C)c4ccccc4N(C)C12N(C)c1ccccc1N3C` (stereo not given), for which the growth inhibition is -33% (inactive) in test [1]; 1.8% (inactive) in test [2]; -67.4% (inactive) in test [3]; 18.7% (inactive) in test [4]; -22.1% (inactive) in test [5]; -20.9% (inactive) in test [6].

As for `COCNC(=S)c1ccc(C(N)=O)nc1C(=O)NC(C)(C)C`, the growth inhibition was 15.8% (inactive) in test [1]; 0.4% (inactive) in test [2]; 5.6% (inactive) in test [3]; -3.3% (inactive) in test [4]; -5.8% (inactive) in test [5]; 30.6% (inactive) in test [6].

The record behind these values is PubChem BioAssay (NCI).
